Laboratory results: article PMC5540273 (PLoS ONE, 2017)

test system: RIOK2; settings: concentration: 1 μM, replicates: in singlicate; n = 1
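Note: KINOMEscan kinase panel screen.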

Row | SMILES | %Inh [%]
1 | Cc1ccc(-c2nc(Nc3ccncc3)c3ccccc3n2)s1 [GSK189015] | 26
2 | CC(C)c1cc(-c2ccc3c(N)n[nH]c3c2)nc(N)n1 [GSK2250882] | 14
3 | CC(=O)c1cccc(NC(=O)NC2CCN(c3ccnc(Nc4ccc(F)cc4)n3)C2)c1 (centres unmarked) [GSK1379710] | 0
4 | Cc1ccccc1Cn1ccn2c(=O)cc(N3CCOCC3)nc12 [GSK2269905] | 0
5 | CNc1nc(-c2ccc3c(N)n[nH]c3c2)cc(N2C[C@@H](C(=O)Nc3ccccc3)CC[C@H]2C)n1 [GSK2298859] | 0
6 | Fc1ccc(-c2nc[nH]c2-c2ccncc2)cc1 [SB-217360] | 0
7 | Cc1cccc2c(-c3ccncn3)c(-c3ccc(F)cc3)nn12 [GW515532] | 0
8 | COc1ccc(Nc2nccc(NCCNC(=O)Nc3cc(C)ccc3C)n2)cc1 [GSK1379899] | 0
9 | CS(=O)(=O)CCNCc1nc(-c2ccc3ncnc(Nc4ccc(OCc5ccccc5)c(Cl)c4)c3c2)cs1.Cl [GW582764] | 0
10 | NS(=O)(=O)c1cccc(N/C=C2\C(=O)Nc3ccc(S(=O)(=O)Cc4c(Cl)cccc4Cl)cc32)c1 [GSK398099] | 0
11 | CC(=O)c1c(C)c2cnc(Nc3ccn(C)n3)nc2n(C2CCCC2)c1=O | 24
12 | Cn1cncc1-c1cc2c(Nc3ccc(OCc4ccccc4)cc3)ncnc2cn1 [GW281179] | 11
13 | COc1ccc(CSc2nnc(-c3ccc4c(c3)CCO4)o2)cc1 | 0
14 | CN1c2ccc(-c3ccc(C(N)=O)cc3)cc2-c2[nH]ncc2S1(=O)=O | 0
15 | CC(C)c1ccc(O)cc1Nc1ccnc2ccc(C(F)(F)F)cc12 [GW482059] | 5
16 | O=C(Nc1n[nH]c2nc(-c3cccs3)c(Br)cc12)C1CCCC1 [SB-743341] | 7
17 | CS(=O)(=O)CCNCc1nc(-c2ccc3ncnc(Nc4ccc5c(cnn5Cc5ccccc5)c4)c3c2)cs1.Cl.Cl [GW569716] | 0
18 | Cl.Cl.Cl.N#Cc1ccc(CCNc2nccc(-c3cccc(CN4CCNCC4)c3)n2)cc1 [GSK2137462] | 42
19 | Fc1ccc(-c2nn3cccc(F)c3c2-c2ccncc2)cc1 [GW475620] | 7
20 | COc1ccc(CSc2nnc(-c3ccc4ncsc4c3)o2)cc1C(F)(F)F | 13
21 | Cc1ccc(NC(=O)Nc2ccccc2F)cc1-c1ccc(C(=O)Nc2ccncc2)cc1 [GSK1398477] | 11
22 | O=C1NC(=O)C(c2ccc(Cl)cc2)=C1Nc1cccc(Cl)c1 [SB-317651] | 0
23 | CNc1nc(-c2ccc3c(N)n[nH]c3c2)cc(N2C[C@@H](C(=O)NC3CCCCC3)OC[C@H]2C)n1 [GSK2375584] | 1
